Shown are actives, neighbours in structure and some others; about 4.6% of the full set was active somewhere.
TRHR agonist: TRH receptor (human) agonism; P34981; TRHR cells, calcium flux fluo-8, FDSS agonist mode; activation, % at 2 µM; 360,000 tested, 0.18% active; AID 493084; further: 0% is about no effect
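TRHR-expressing cells, plated overnight in medium with 10% serum, were loaded with fluo-8 calcium dye at room temperature. After a 10 s baseline, library compound was pin-added and calcium release was recorded kinetically (ex 480/em 530) as agonist response.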
D1 ag: agonists of human D1 dopamine receptor; 360,000 tested, 1% active; activation, % at 2 µM; P21728; HEK293 T-REx D1 cells, calcium flux, agonist mode; further: 0% is about no effect
Target sequence (P21728 whole entry, looked up): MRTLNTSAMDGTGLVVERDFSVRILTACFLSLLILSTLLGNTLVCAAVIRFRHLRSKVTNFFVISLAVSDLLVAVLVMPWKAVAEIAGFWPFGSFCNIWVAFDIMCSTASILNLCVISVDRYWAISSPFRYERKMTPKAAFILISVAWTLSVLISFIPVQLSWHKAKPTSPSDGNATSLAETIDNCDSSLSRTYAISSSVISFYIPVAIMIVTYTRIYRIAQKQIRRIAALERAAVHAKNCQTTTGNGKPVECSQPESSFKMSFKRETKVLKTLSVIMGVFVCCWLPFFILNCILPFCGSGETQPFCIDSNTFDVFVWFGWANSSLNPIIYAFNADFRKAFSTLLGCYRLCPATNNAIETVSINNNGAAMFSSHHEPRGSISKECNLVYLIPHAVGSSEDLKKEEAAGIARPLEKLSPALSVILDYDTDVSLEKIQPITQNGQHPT
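Tetracycline-induced HEK293 TREx D1 cells, force-coupled to calcium signalling, were dye-loaded with a no-wash calcium kit. Compound was pin-added after a 10 s baseline. Fluorescence was read kinetically at 1 cycle/s for 180 s, with calcium rises flagged as agonism.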
D1 antag: blocks dopamine activation of the human D1 receptor | HEK293 TREx D1 cells, calcium flux, dopamine EC80; stronger effect = lower value | 360,000 tested, 3.2% active | activity change, negative = inhibition, % at 10 µM | P21728; in the data active means activity change below about -30%; further: on the % scale 0 is the no-effect control and ±100 the full control effect
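Allosteric or orthosteric antagonism assessed as attenuation of the calcium response to EC80 dopamine, added 180 s after compound, in induced HEK293 Trex D1 cells loaded with no-wash calcium dye.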
TRHR enhancer: allosteric enhancers of human TRH receptor; P34981; TRHR cells, fluo-8 calcium fluorescence, EC20 TRH enhancement; enhancement, % at 2 µM; 360,000 tested, 0.66% active; in the data active means enhancement above about 30%; further: 0% is about no effect
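TRHR-expressing cells loaded with fluo-8 calcium dye were read kinetically (ex 480/em 530) during compound addition, then stimulated with an EC20 of TRH (10 nM final). Enhancement of the Gq-mediated intracellular calcium response was scored.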
D1 potentiator: human D1 dopamine receptor positive modulation | potentiation, % at 10 µM | HEK293 TREx D1 cells, calcium flux, dopamine EC20 potentiation | P21728 | 360,000 tested, 0.036% active; in the data active means potentiation above about 30%; further: 0% is about no effect
The depositor's hits bear a star; ! = a repeat was not active. Unless noted, no stated cut-off is given here; in the data, active means activation above about 30%; inactive means the rest.

SMILES	TRHR agonist	D1 ag	D1 antag	TRHR enhancer	D1 potentiator
Cc1ccc(C)c(S(=O)(=O)Nc2ccc(C(=O)NCCCN3CCOCC3)cc2)c1	0	2	11	1	5
CCOC(=O)c1ccc(NC(=O)NCc2ccccn2)cc1	0	2	-9	2	-2
Cc1ccc2c(c1)C(c1ccncc1)=NNC(c1ccccc1)=N2	0	3	-20	-5	4
C/C(=N\NC(=O)Cc1cccn1C)c1ccc2ccccc2c1	0	2	-36*	6	-8
N#C/C(=C\c1ccc(-c2ccc(C(=O)O)cc2)o1)c1nc2ccccc2[nH]1	31*!	43*	3	4	-2
Cc1ccc2c(c1)-c1c(ssc1=S)C(C)(C)N2C(=O)CSc1nncn1C	-2	1	13	-2	-1
CC1CCN(C(=S)Nc2ccc(SC(F)F)cc2)CC1	0	5	-41*	-2	-4
Cc1c(NC(=S)NC(=O)c2ccc(-c3ccc(Cl)cc3)o2)cccc1C(=O)O	0	-4	-31*	5	-5
Cn1cc(-c2nnnn2-c2cccc(C(F)(F)F)c2)c(C(F)(F)F)n1	-1	26	-37*	18	-11
COc1ccc(NC(=O)NCCCN2CCN(c3ccccc3F)CC2)cc1	0	6	-86*	-3	-13
C[C@H](NC(N)=O)C(=O)Nc1ccc2c(c1)OCO2	-1	3	-2	5	-3
CSc1nc(-c2ccc(Cl)cc2)nc(N)c1C#N	0	2	9	8	3
CCc1cccc(OCC(=O)Nc2ccc(C)c(S(=O)(=O)N3CCCCCC3)c2)c1	3	33*	-17	-16	3
Cc1cccc(Oc2ccccc2NC(=O)CSCC(=O)Nc2cc(C)on2)c1	0	15	-44*	-10	-7
O=C(CNC(=O)C1CCCCC1)OC(C(=O)Nc1cc(C(F)(F)F)ccc1Cl)c1ccccc1 (stereo unspecified)	-2	2	21	-1	9
COc1ccc(C)cc1NC(=O)C(NS(=O)(=O)c1cccs1)c1ccccc1 (stereo unspecified)	-2	-2	-35*	-2	-2
CCN(CC)c1ccc(NS(=O)(=O)c2ccc(-c3coc(C)n3)cc2)c(C)c1	-1	0	-34*	-5	-6
S=c1[nH]nc(COc2ccc(Cl)cc2)n1-c1ccccc1	0	5	4	-4	-15
CC(C)(C)N(NC(=O)Nc1ccc(Cl)c(Cl)c1)C(=O)c1ccccc1	3	33*	-27	-4	-1
Nc1cc(C(F)(F)F)ccc1S(=O)(=O)Nc1cccc2c1NCCC2	0	11	1	4	0
Cc1cccc2cc(CN(CCCN(C)C)C(=S)NCCc3ccccc3)c(=O)[nH]c12	3	31*	6	4	-3
O=C(NCCCN1CCOCC1)c1cc(-c2ccc(Cl)c(Cl)c2)on1	1	24	-33*	-2	-1
COc1ccc(C2=NC(c3ccncc3)=Nc3ccc(OC)cc3N2)cc1	-1	0	-8	-5	-1
COc1ccc(-n2c(=O)c3ccc(C(=O)NCc4ccc(C)cc4)cc3n(Cc3ccc(C)cc3)c2=O)cc1	0	4	12	-5	-1
CSc1nc(N)c(C#N)c(-c2ccc(Cl)cc2)c1C#N	2	9	-32*	0	-11
CC(C)CN(CC(C)C)S(=O)(=O)N1CCC(C(=O)NC2CCCCCCC2)CC1	0	5	-36*	-7	0
COc1ccc(CNC(=O)CSc2nc3ccsc3c(=O)n2Cc2ccccc2Cl)cc1	0	7	9	-5	3
O=C(c1cn(-c2ccccc2)nc1-c1cccnc1)N1CCCC(C(F)(F)F)C1 (stereo unspecified)	0	0	-2	-3	1
CC(NC(=O)Nc1ccc(Cl)c(Cl)c1)C(c1ccccc1)N1CCOCC1 (stereo unspecified)	-2	158*	41	9	9
CN1CCN(c2ncc3c(n2)CCN(Cc2ccc(Br)s2)C3)CC1	1	9	-41*	-4	-1

From PubChem BioAssay
